Measurements from PubChem BioAssay (NCATS).
Results filed as inconclusive are left out. Calls of active or inactive are those of the source. Unless noted, calls come from the whole dose curve; as a rule, active = well fitted curve in the direction sought with a large enough effect; inconclusive = small, poorly fitted or top-dose-only effect, or another doubt; inactive = no such curve, though single readings can be large; an effect the other way counts as inactive or inconclusive.

Assays:
[1] = Confirmation and Secondary Assay for Modulators of Hemoglobin Beta Chain Splicing at IVS2 654 locus (AID 910);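 note: HeLa cells stably carrying EGFP split by mutant beta-globin IVS2-654 intron; per-well total GFP intensity by laser scanning cytometry after 2-day treatment; % of control where 0% means no effect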
Method in brief: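 Readout: per-well total peak green fluorescence (488 nm ex, 500–520 nm em) from objects 5–250 µm, reflecting correct splicing of an EGFP-654 reporter. Compounds were applied for 2 days at 37 °C to overnight-plated HeLa EGFP-654 cells; controls were DMSO and 500 nM IVS2-654 PNA.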

[2] = Confirmation and Secondary Assay for Modulators of Hemoglobin Beta Chain Splicing at IVS2 705 locus (AID 930);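 note: HeLa cells stably expressing the EGFP-705 splicing reporter; % of control where 0% means no effect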
Method in brief: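 HeLa cells stably carrying EGFP interrupted by mutant beta-globin IVS2-705 intron (CMV-driven) were seeded at 500 cells/well, treated next day with compound for 2 days at 37C; corrected splicing restores EGFP, read as total peak GFP intensity per well.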

[3] = qHTS Assay for Lipid Storage Modulators (AID 1519; calls by dose curve; for activity change, negative = inhibition: % is set by controls: 0 for no effect and ±100 for the full control effect); settings: Drosophila S3 cells, BODIPY lipid droplet/cell ratio, laser cytometry, cells loaded with oleic acid; for activity change, negative = inhibition: at 57.5 µM (top of the series)
Method in brief: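 Cells seeded at 5,000 per well were treated with compounds over a concentration series and loaded with oleic acid (400 uM, as added). Lipid droplet fluorescence (488 nm excitation, 500-530 nm channel) was read by laser-scanning cytometry and normalized to 20 uM Triacsin C.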

[4] = target: ATP-dependent 6-phosphofructokinase (Trypanosoma brucei brucei) (UniProt O15648); assay: qHTS Assay to Find Inhibitors of T. brucei phosphofructokinase: hit validation (AID 492961);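 note: luminescence reports ADP formed as PFK phosphorylates fructose-6-phosphate with ATP; % is set by controls: 0 for no effect and ±100 for the full control effect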
Method in brief: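 ADP-Glo luminescence read-out of ADP formed by 1.25 nM PFK from 0.1 mM ATP and 0.5 mM F6P (TEA pH 8.0, 45 min, RT). Compounds titrated; activity normalized to no-enzyme and full-enzyme controls.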

CP201 = assay: qHTS profiling for inhibitors of Plasmodium falciparum proliferation (AID 504749); note: nearly all actives have a fitted effect of over 60% in size; note: potency is the fitted concentration of half-maximal effect;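 for activity, negative = inhibition: 0% = DMSO vehicle and full inhibition = artemisinin control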; settings: P. falciparum in erythrocytes, SYBR Green DNA, 72 h; series mostly up to 12.8 µM
Method in brief: (§1)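 Three-day growth assay of blood-stage parasites in erythrocytes (0.3% parasitemia, 2.5% hematocrit) at 37 C, 5% CO2, quantified by SYBR Green DNA staining after overnight detergent lysis.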

CP211 = assay: as above; settings: P. falciparum in erythrocytes, SYBR Green DNA, 72 h; series mostly up to 12.8 µM
Method in brief: as §1

CP262 = assay: as above; settings: P. falciparum in erythrocytes, SYBR Green DNA, 72 h; series mostly up to 12.8 µM
Method in brief: as §1

CP266 = assay: as above; settings: P. falciparum in erythrocytes, SYBR Green DNA, 72 h; series mostly up to 12.8 µM
Method in brief: as §1

CP268 = assay: as above; settings: P. falciparum in erythrocytes, SYBR Green DNA, 72 h; series mostly up to 12.8 µM
Method in brief: as §1

CP305 = assay: as above; settings: P. falciparum in erythrocytes, SYBR Green DNA, 72 h; series mostly up to 12.8 µM
Method in brief: as §1

CP325 = assay: as above; settings: P. falciparum in erythrocytes, SYBR Green DNA, 72 h; series mostly up to 12.8 µM
Method in brief: as §1

CP329 = assay: as above; settings: P. falciparum in erythrocytes, SYBR Green DNA, 72 h; series mostly up to 12.8 µM
Method in brief: as §1

FAB9 = assay: as above; settings: P. falciparum in erythrocytes, SYBR Green DNA, 72 h; series mostly up to 12.8 µM
Method in brief: as §1

JCK = assay: as above; settings: P. falciparum in erythrocytes, SYBR Green DNA, 72 h; series mostly up to 12.8 µM
Method in brief: as §1

PC15 = assay: as above; settings: P. falciparum in erythrocytes, SYBR Green DNA, 72 h; series mostly up to 12.8 µM
Method in brief: as §1

PC49 = assay: as above; settings: P. falciparum in erythrocytes, SYBR Green DNA, 72 h; series mostly up to 12.8 µM
Method in brief: as §1

[5] = target: Ubiquitin carboxyl-terminal hydrolase 1 (Homo sapiens) (UniProt O94782); assay: Inhibitors of USP1/UAF1: Pilot qHTS (AID 504865);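 note: rhodamine fluorescence freed from ubiquitin-rhodamine substrate followed over time; top concentration of the series differs between compounds; % is set by controls: 0 for no effect and ±100 for the full control effect; nearly all actives have a fitted effect of over 35% in size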
Method in brief: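 Enzyme-free wells gave the negative control, while test wells held 1nM USP1/UAF1 preincubated with compound for 15 min at room temperature. Ub-Rho at 150nM final started the reaction, and fluorescence at 480/540 nm was recorded kinetically.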

[6] = qHTS profiling for inhibitors of Plasmodium falciparum proliferation (AID 504749); note: potency is the fitted concentration of half-maximal effect;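 for activity, negative = inhibition: 0% = DMSO vehicle and full inhibition = artemisinin control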; for all read-outs here: nearly all actives have a fitted effect of over 60% in size; settings: P. falciparum in erythrocytes, SYBR Green DNA, 72 h; for activity, negative = inhibition: at 28.7 µM (top of the series)
Method in brief: as §1

[7] = target: Cytochrome P450 3A4 (Homo sapiens) (UniProt P08684); assay: qHTS Assay for Inhibitors and Substrates of Cytochrome P450 3A4 (AID 884); note: nearly all actives have a fitted effect of over 50% in size; note: potency is the fitted concentration of half-maximal effect; for activity change, negative = inhibition: % is set by controls: 0 for no effect and ±100 for the full control effect
Method in brief: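 20 nM human CYP3A4 with 25 uM Luciferin-PPXE (at KM) in 200 mM KPO4, preincubated 10 min with compound; NADPH regeneration started a 60 min RT reaction. Luciferin detected by luminescence, normalized to 57 uM ketoconazole as full inhibition.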

[8] = target: Cytochrome P450 3A4 (Homo sapiens) (UniProt P08684); assay: qHTS Assay for Activators of Cytochrome P450 3A4 (AID 885); note: nearly all actives have a fitted effect of over 65% in size; note: potency is the fitted concentration of half-maximal effect
Method in brief: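 Signal was normalized against complete inhibition by 57 uM ketoconazole. The reaction used 20nM CYP3A4 with 25uM Luciferin-PPXE, 10-min compound preincubation and a 60-min NADPH-supported step at RT.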

[9] = measured here: cell count channel max response
[10] = measured here: lipid channel max response

Sequence of ATP-dependent 6-phosphofructokinase (Trypanosoma brucei brucei) (O15648 whole entry, looked up): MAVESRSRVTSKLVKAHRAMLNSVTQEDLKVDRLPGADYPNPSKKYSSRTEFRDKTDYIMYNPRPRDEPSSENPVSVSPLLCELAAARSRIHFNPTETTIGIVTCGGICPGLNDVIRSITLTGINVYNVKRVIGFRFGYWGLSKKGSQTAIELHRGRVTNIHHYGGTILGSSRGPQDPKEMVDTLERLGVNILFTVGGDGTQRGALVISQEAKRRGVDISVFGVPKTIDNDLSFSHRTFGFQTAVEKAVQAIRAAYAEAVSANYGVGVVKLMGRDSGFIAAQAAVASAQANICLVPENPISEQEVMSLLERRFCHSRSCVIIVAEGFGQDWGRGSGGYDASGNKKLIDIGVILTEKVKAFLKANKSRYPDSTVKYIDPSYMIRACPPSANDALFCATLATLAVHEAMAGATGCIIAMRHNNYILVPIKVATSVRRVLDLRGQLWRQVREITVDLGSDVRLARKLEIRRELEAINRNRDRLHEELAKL
Sequence of Cytochrome P450 3A4 (Homo sapiens) (P08684 whole entry, looked up): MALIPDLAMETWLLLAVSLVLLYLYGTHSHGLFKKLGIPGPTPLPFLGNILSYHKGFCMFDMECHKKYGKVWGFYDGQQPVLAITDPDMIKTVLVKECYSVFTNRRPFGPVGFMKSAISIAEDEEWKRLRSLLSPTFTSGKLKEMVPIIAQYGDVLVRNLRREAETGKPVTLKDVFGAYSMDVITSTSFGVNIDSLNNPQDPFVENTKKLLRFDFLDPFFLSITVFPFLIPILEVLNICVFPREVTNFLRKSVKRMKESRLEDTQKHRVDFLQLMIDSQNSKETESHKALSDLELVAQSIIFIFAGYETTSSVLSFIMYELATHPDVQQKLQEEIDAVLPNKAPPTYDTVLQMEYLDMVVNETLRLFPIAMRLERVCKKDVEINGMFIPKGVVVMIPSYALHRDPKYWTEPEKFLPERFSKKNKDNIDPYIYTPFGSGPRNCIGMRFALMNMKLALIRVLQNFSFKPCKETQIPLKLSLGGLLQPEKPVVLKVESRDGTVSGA
Sequence of Ubiquitin carboxyl-terminal hydrolase 1 (Homo sapiens) (O94782 whole entry, looked up): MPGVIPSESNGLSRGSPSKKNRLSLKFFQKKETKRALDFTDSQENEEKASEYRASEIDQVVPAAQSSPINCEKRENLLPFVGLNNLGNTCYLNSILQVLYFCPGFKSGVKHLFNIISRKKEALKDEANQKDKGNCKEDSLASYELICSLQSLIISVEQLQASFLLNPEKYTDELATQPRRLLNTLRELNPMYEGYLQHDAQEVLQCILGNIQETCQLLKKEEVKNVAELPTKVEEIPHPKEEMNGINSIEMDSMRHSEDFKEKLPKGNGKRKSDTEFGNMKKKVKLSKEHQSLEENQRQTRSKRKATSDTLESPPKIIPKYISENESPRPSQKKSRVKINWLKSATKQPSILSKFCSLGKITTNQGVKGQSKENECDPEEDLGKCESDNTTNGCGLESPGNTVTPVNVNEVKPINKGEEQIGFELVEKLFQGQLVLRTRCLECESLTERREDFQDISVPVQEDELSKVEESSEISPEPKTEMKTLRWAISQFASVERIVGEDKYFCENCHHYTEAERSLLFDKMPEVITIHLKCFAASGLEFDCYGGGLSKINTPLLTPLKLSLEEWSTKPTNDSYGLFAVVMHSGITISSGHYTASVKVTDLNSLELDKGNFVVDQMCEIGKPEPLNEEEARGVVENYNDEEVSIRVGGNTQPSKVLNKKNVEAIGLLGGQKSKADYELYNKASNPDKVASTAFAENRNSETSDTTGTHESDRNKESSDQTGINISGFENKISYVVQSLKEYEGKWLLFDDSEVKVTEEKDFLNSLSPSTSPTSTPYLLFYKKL

CC(=O)OCC(=O)[C@@]12OC3(CCCC3)OC1CC1C3CCC4=CC(=O)C=C[C@@]4(C)[C@]3(F)C(O)C[C@]12C (some centres not stated)
7.71%: max response [3, 10]
-2.26%: max response [3, 9]
inactive: Potency [1] | Potency [2] | activity change, negative = inhibition [3] 9.16% | outcome [4] | Potency (CP201) | Potency (CP211) | Potency (CP262) | Potency (CP266) | Potency (CP268) | Potency (CP305) | Potency (CP325) | Potency (CP329) | Potency (FAB9) | Potency (JCK) | Potency (PC15) | Potency (PC49)

O=c1[nH]c(=O)n([C@@H]2O[C@H](CO)[C@@H](O)[C@H]2O)cc1F
inactive: activity change, negative = inhibition [3] -3.28% | Potency [5]
-5.85%: max response [3, 10]
0.66%: max response [3, 9]

CO[C@]12C(COC(N)=O)C3=C(C(=O)C(C)=C(N)C3=O)N1CC1NC12 (some centres not stated)
5.7%: max response [3, 9]
inactive: Potency [1] | Potency [2] | activity change, negative = inhibition [3] 3.3% | outcome [4] | Potency (CP262)
11.5%: max response [3, 10]
active: Potency ([6]; parasite line A) 1.26 µM | Potency ([6]; parasite line B) 1.26 µM | Potency (CP211) 19 µM | Potency (FAB9) 5.01 µM | Potency (JCK) 5.01 µM | Potency (PC15) 1.41 µM | Potency (PC49) 3.55 µM

NC(=O)NCCC[C@H](N)C(=O)O
-16.4%: max response [3, 9]
-15.2%: max response [3, 10]
inactive: Potency [7] | activity change, negative = inhibition [3] -0.41% | Potency [5]

CCOC(=O)C1=CC(OC(CC)CC)C(NC(C)=O)C(N)C1 (configuration not stated)
14.9%: max response [3, 9]
inactive: Potency [8] | Potency [1] | Potency [2] | activity change, negative = inhibition [3] 11.6% | outcome [4] | Potency [5] | activity, negative = inhibition ([6]; parasite line A) 0.564% | activity, negative = inhibition ([6]; parasite line B) -0.576% | Potency (CP201) | Potency (CP211) | Potency (CP262) | Potency (CP266) | Potency (CP268) | Potency (CP305) | Potency (CP325) | Potency (CP329) | Potency (FAB9) | Potency (JCK) | Potency (PC15) | Potency (PC49)
27.8%: max response [3, 10]

CC(=O)OC1CCC2C3CCc4cc(O)ccc4C3CCC12C (configuration not stated)
inactive: Potency [1] | Potency [2] | activity change, negative = inhibition [3] -1.06% | outcome [4] | activity, negative = inhibition ([6]; parasite line A) 6.77% | activity, negative = inhibition ([6]; parasite line B) 4.39% | Potency (CP201) | Potency (CP211) | Potency (CP262) | Potency (CP266) | Potency (CP268) | Potency (CP305) | Potency (CP325) | Potency (CP329) | Potency (FAB9) | Potency (JCK) | Potency (PC15) | Potency (PC49)
8.25%: max response [3, 10]
7.54%: max response [3, 9]

C[C@@]12CCC(=O)C=C1C=CC1C2CC[C@]2(C)C1CC[C@@]21CCC(=O)O1 (some centres not stated)
12.9%: max response [3, 10]
3.63%: max response [3, 9]
inactive: Potency [7] | Potency [1] | Potency [2] | activity change, negative = inhibition [3] 7.74% | outcome [4] | Potency [5] | activity, negative = inhibition ([6]; parasite line B) -24.2% | Potency (CP201) | Potency (CP211) | Potency (CP262) | Potency (CP266) | Potency (CP268) | Potency (CP305) | Potency (CP325) | Potency (CP329) | Potency (FAB9) | Potency (JCK) | Potency (PC15) | Potency (PC49)
active: Potency [8] 15.8 µM

CC1(C)S[C@H]2C(NC(=O)[C@@H](N)c3ccc(O)cc3)C(=O)N2[C@@H]1C(=O)O (some centres not stated)
32.6%: max response [3, 10]
17.1%: max response [3, 9]
inactive: Potency [7] | Potency [1] | Potency [2] | activity change, negative = inhibition [3] 9.47% | outcome [4] | Potency [5] | activity, negative = inhibition ([6]; parasite line A) -0.804% | Potency (CP201) | Potency (CP211) | Potency (CP262) | Potency (CP266) | Potency (CP268) | Potency (CP305) | Potency (CP325) | Potency (CP329) | Potency (FAB9) | Potency (JCK) | Potency (PC15) | Potency (PC49)

CCC(=O)O[C@@]1(C(=O)CCl)C(C)CC2C3CCC4=CC(=O)C=C[C@@]4(C)[C@]3(F)C(O)C[C@]21C (some centres not stated)
inactive: Potency [8] | Potency [1] | Potency [2] | activity change, negative = inhibition [3] 11.7% | outcome [4] | Potency (FAB9) | Potency (JCK) | Potency (PC49)
20.1%: max response [3, 10]
9.83%: max response [3, 9]

CC(=O)OC1CCC2(C)C3CC(=O)C4(C)C(CC5OC6(CCC(C)CO6)C(C)C54)C3CC[C@H]2C1 (some centres not stated)
11.2%: max response [3, 9]
17.7%: max response [3, 10]
inactive: Potency [7] | Potency [1] | Potency [2] | activity change, negative = inhibition [3] 5.04% | Potency [5]

CC1O[C@@H](O[C@H]2C(Oc3cc(O)c4c(c3)OC(c3ccc(O)cc3)CC4=O)OC(CO)C(O)C2O)C(O)C(O)C1O (some centres not stated)
21.6%: max response [3, 10]
13%: max response [3, 9]
inactive: Potency [7] | Potency [1] | Potency [2] | activity change, negative = inhibition [3] 6.1% | Potency [5]

CC(=O)OC1C=C[C@]2(C)C(CC(OC(C)=O)[C@@]3(C)C4=CC(=O)OC(c5ccoc5)[C@]4(C)CCC23)C1(C)C (some centres not stated)
1.1%: max response [3, 10]
inactive: Potency [7] | Potency [1] | Potency [2] | activity change, negative = inhibition [3] -0.882% | Potency [5]
active: Potency [8] 12.6 µM
-3.66%: max response [3, 9]

O=C1CC(c2ccc(O)c(O)c2)Oc2cc(O)cc(O)c21 (configuration not stated)
9.21%: max response [3, 10]
-10.3%: max response [3, 9]
active: Potency [7] 39.8 µM
inactive: Potency [8] | Potency [2] | activity change, negative = inhibition [3] 17.7% | Potency [5]

O=C(Cc1ccccc1)NO
inactive: Potency [7] | Potency [1] | Potency [2] | activity change, negative = inhibition [3] 4.41% | Potency [5]
2.32%: max response [3, 9]
5.58%: max response [3, 10]

CC(=O)OCC(OC(C)=O)C(OC(C)=O)C(OC(C)=O)C(OC(C)=O)C(COC(C)=O)OC(C)=O (configuration not stated)
5.07%: max response [3, 9]
inactive: Potency [7] | Potency [1] | Potency [2] | activity change, negative = inhibition [3] 10.5% | Potency [5]
17.8%: max response [3, 10]

CC(=O)OC1CC(O)C(C)(C)C2CC(OC(C)=O)[C@]3(C)C(CC[C@@]4(C)C(c5ccoc5)OC(=O)C5OC534)[C@]12C (some centres not stated)
12.6%: max response [3, 9]
active: Potency [7] 2.51 µM
inactive: Potency [8] | Potency [1] | Potency [2] | activity change, negative = inhibition [3] 4.32% | Potency [5]
20.3%: max response [3, 10]
